From the supplement of paper PMC12350171
Structures can show the parent of a compound that is named as a salt. Unmarked numbers belong to inactive results.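 Rule for the calls: active = AUC significantly below DMSO controls by Student t-fit with adjusted P under 0.01; inactive = not significantly reduced.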

Tested on: Haemophilus parainfluenzae
Assay: growth AUC normalised to DMSO control (fraction of control); higher = less growth inhibition, active = hit call of the paper
Conditions: 20 µM
How it was run: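 Pathogens passaged twice anaerobically were inoculated at a starting OD578 of 0.01 into pre-reduced mGAM plates with drug at 20 μM and 1% DMSO, sealed with breathable membranes. Haemophilus parainfluenzae medium was supplemented with hemin and NAD. OD578 was read hourly for 24 h, with three biological replicates. Growth-curve AUC was computed by the trapezoidal rule up to the exponential-to-stationary transition and normalised to DMSO controls on the same plate.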

SMILES	growth AUC normalised to DMSO control
COc1cc2nc(N3CCN(C(=O)c4ccco4)CC3)nc(N)c2cc1OC [Prazosin hydrochloride]	0.981
c1ccc([C@H]2CN3CCSC3=N2)cc1 [Levamisole hydrochloride]	0.991
O=C1CCc2ccc(OCCCCN3CCN(c4cccc(Cl)c4Cl)CC3)cc2N1 [Aripiprazole]	0.994
Nc1nc(F)nc2c1ncn2[C@@H]1O[C@H](CO)[C@@H](O)[C@@H]1O [Fludarabine]	1.01
CCOc1cc(CC(=O)N[C@@H](CC(C)C)c2ccccc2N2CCCCC2)ccc1C(=O)O [Repaglinide]	1.08
CCCCNc1cc(C(=O)O)cc(S(N)(=O)=O)c1Oc1ccccc1 [Bumetanide]	0.991
COc1ccccc1N1CCN(CCCNc2cc(=O)n(C)c(=O)n2C)CC1 [Urapidil hydrochloride]	0.979
CCCC(=O)Nc1ncnc2c1ncn2[C@@H]1O[C@@H]2COP(=O)(O)O[C@H]2[C@H]1OC(=O)CCC [Bucladesine sodium salt]	1
C[C@]1(Cn2ccnn2)[C@H](C(=O)O)N2C(=O)C[C@H]2S1(=O)=O [Tazobactam]	1.02
Nc1ncnc2c1ncn2[C@@H]1O[C@H](CO)[C@@H](O)[C@@H]1O [Vidarabine]	0.96
Cc1cccc(Nc2ccncc2S(=O)(=O)NC(=O)NC(C)C)c1 [Torsemide]	0.978
NC(=O)c1ncn([C@@H]2O[C@H](CO)[C@@H](O)[C@H]2O)n1 [Ribavirin]	1
CC[C@H](C)[C@H]1O[C@]2(C=C[C@@H]1C)C[C@@H]1C[C@@H](C/C=C(\C)[C@@H](O[C@H]3C[C@H](OC)[C@@H](O[C@H]4C[C@H](OC)[C@@H](O)[C@H](C)O4)[C@H](C)O3)[C@@H](C)/C=C/C=C3\CO[C@@H]4[C@H](O)C(C)=C[C@@H](C(=O)O1)[C@]34O)O2.CO[C@H]1C[C@H](O[C@H]2[C@H](C)O[C@@H](O[C@@H]3/C(C)=C/C[C@@H]4C[C@@H](C[C@]5(C=C[C@H](C)[C@@H](C(C)C)O5)O4)OC(=O)[C@@H]4C=C(C)[C@@H](O)[C@H]5OC/C(=C\C=C\[C@@H]3C)[C@]54O)C[C@@H]2OC)O[C@@H](C)[C@@H]1O [Avermectin B1]	0.997
N=C(N)NC(=N)NCCc1ccccc1 [Phenformin hydrochloride]	1.04
NC[C@@H]1O[C@H](O[C@H]2[C@@H](O)[C@H](O[C@@H]3[C@@H](O)[C@H](N)C[C@H](N)[C@H]3O[C@H]3O[C@H](CN)[C@@H](O)[C@H](O)[C@H]3N)O[C@@H]2CO)[C@H](N)[C@@H](O)[C@@H]1O [Neomycin sulfate]	0.923
C[N+]1(C)CCC(=C(c2ccccc2)c2ccccc2)CC1 [Diphemanil methylsulfate]	0.949
O=c1n(CCCN2CCN(c3cccc(Cl)c3)CC2)nc2ccccn12 [Trazodone hydrochloride]	0.98
C/C=C(/C(=C/C)c1ccc(O)cc1)c1ccc(O)cc1 [Dienestrol]	0.999
CC1(C)[C@@H](OC(=O)CCC(=O)O)CC[C@]2(C)[C@H]3C(=O)C=C4[C@@H]5C[C@@](C)(C(=O)O)CC[C@]5(C)CC[C@@]4(C)[C@]3(C)CC[C@@H]12 [Carbenoxolone disodium salt]	0.964
CC(C)(C)NC(=O)[C@@H]1C[C@@H]2CCCC[C@@H]2CN1C[C@@H](O)[C@H](Cc1ccccc1)NC(=O)[C@H](CC(N)=O)NC(=O)c1ccc2ccccc2n1 [Saquinavir mesylate]	1.63
C[C@]12CCC(=O)C=C1CC[C@@H]1[C@@H]2C(=O)C[C@@]2(C)[C@H]1CC[C@]2(O)C(=O)CO [Cortisone]	0.971
COc1nc(C)nc(Cl)c1NC1=NCCN1 [Moxonidine]	1.01
CC(=O)OCC(=O)[C@@]1(O)[C@H](C)C[C@H]2[C@@H]3CCC4=CC(=O)C=C[C@]4(C)[C@@]3(F)[C@@H](O)C[C@@]21C [Dexamethasone acetate]	1.03
COC(=O)CCc1ccc(OCC(O)CNC(C)C)cc1 (stereo not drawn) [Esmolol hydrochloride]	1.09
COCC(=O)Nc1c(I)c(C(=O)NCC(O)CO)c(I)c(C(=O)N(C)CC(O)CO)c1I (stereo not drawn) [Iopromide]	1.03
CC(C(=O)O)c1ccc(-c2ccccc2)c(F)c1 (stereo not drawn) [Flurbiprofen]	0.943
C(=C\c1ccccc1)/CN1CCN(C(c2ccccc2)c2ccccc2)CC1 [Cinnarizine]	0.817
CNC(=C[N+](=O)[O-])NCCSCc1ccc(CN(C)C)o1 [Ranitidine hydrochloride]	0.992
